Compound activity (PubChem BioAssay)
FBW7 activator: activators of human E3 ligase FBW7. AlphaScreen FBW7–phospho-cyclin E peptide binding, activator screen. normalized activity (activation), % at 26.1 µM. 650,000 compounds, 0.13% hits; in the data active means normalized activity above about 1.9%;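 further: purified mutant Fbw7 with reduced substrate affinity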
Target sequence (Q969H0 whole entry, looked up): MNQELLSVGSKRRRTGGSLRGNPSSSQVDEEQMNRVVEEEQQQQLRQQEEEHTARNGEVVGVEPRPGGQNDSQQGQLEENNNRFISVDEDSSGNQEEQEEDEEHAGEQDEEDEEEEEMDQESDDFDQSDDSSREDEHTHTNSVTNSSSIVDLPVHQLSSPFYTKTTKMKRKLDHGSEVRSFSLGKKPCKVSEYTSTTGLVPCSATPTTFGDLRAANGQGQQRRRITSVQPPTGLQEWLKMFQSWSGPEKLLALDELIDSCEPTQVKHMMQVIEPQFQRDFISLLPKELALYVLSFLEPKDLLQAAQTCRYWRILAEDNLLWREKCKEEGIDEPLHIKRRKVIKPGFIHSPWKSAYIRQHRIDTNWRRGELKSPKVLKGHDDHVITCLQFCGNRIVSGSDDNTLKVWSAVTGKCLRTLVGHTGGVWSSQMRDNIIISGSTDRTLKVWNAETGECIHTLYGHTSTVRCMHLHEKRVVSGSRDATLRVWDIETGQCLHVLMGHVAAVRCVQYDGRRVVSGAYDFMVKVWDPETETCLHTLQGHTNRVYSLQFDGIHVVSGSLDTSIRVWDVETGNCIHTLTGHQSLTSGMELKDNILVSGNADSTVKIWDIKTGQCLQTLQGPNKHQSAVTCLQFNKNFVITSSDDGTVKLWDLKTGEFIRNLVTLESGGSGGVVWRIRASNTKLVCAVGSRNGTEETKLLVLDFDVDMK
MITF primary: human MITF inhibition, primary screen; AlphaScreen MITF homodimerization, bead proximity signal; inhibition, % at 2.6 µM; 650,000 compounds, 0.91% hits; AID 1259374; in the data active means inhibition above about 50%;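 further: 0% = vehicle wells with protein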
TEAD-YAP inh: TEAD-YAP interaction inhibition | HEK-TIYL cells, TEAD-Gal4/YAP UAS-luciferase luminescence | inhibition, % at 9.12 µM | 640,000 compounds, 1.4% hits | AID 1259422; in the data active means inhibition above about 32%;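 further: 0% = median of test compound wells and 100% = reference inhibitor wells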
GPR151 ag: activators of human GPR151. 650,000 compounds, 1% hits. activation, % at 11.2 µM. Q8TDV0. PathHunter beta-arrestin GPR151 cells, luminescence; in the data active means activation above about 4.9%;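 further: 0% = median of compound wells and 100% = cells with positive control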
MITF inh conf: human MITF inhibition, confirmation. shares compounds with MITF primary. AlphaScreen MITF homodimerization, biotin/His-MITF beads. inhibition, % at 2.6 µM. 4,700 compounds, 16% hits. AID 1259372;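 active means inhibition above a cutoff derived from the DMSO control wells, cut at about 28% in these data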;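 further: 0% = MITF dimer wells with DMSO only; inhibitors lower the bead chemiluminescence by keeping MITF from dimerizing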
AS interf DR: optically interferes with AlphaScreen signal in dose response; shares compounds with MITF primary; AlphaScreen optical interference counterscreen, cell-free; IC50, µM; 480 compounds, 6% hits; call rule not given here
AS interf ctr: counter-screen: compounds optically interfering with AlphaScreen | shares compounds with MITF primary | LysRS AlphaScreen counterscreen, signal interference, triplicate | inhibition, % at 2.6 µM | 4,700 compounds, 7.6% hits;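 active means inhibition above a cutoff derived from the DMSO control wells, cut at about 30% in these data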
Active calls of the source: *; . = no result given. Hits are enriched below; roughly 3.5% of the tested compounds scored in any of these assays.

SMILES	FBW7 activator	MITF primary	TEAD-YAP inh	GPR151 ag	MITF inh conf	AS interf ctr	others
CCOC(=O)c1sc(NC(=O)c2cc([N+](=O)[O-])nn2Cc2ccccc2)c(C(=O)OCC)c1C	0	-5	-2	1	.	.
O=C(CN1CCC(Cn2cnc3ccccc32)CC1)N1CCc2ccccc21	0	81*	35*	0	0	14
O=Cc1ccc(OCCCN2CCN(Cc3ccccc3)CC2)cc1	0	57*	10	0	6	10
Cc1cc(=O)n(C)c(=O)n1CCCCCCNCc1ccccc1	0	77*	4	0	-8	-6
Cc1ccc(C(C)(C)C)c(OCCNCCN)c1	0	80*	-3	-1	3	4
NC1(C(Cl)(Cl)Cl)Oc2ccccc2O1	-1	84*	-7	0	114*	25	AS interf DR=>6.5
O=[N+]1C(CBr)=C(CBr)N([O-])C2CCCCC21 (centres undefined)	0	-6	-2	0	.	.
O=C(NC1CCC(O)CC1)c1ccc(CN2CCc3ccccc3C2)[nH]c1=O (centres undefined)	0	2	4	1	.	.
N#Cc1c(C#N)c(N)n(N)c1N	-1	94*	-2	1	95*	73*
N/C(Cc1ccc(Cl)cc1)=N\OC(=O)COc1ccccc1Cl	1	0	3	-1	.	.
CC(C)(C)c1cc(C2Nc3ccc(C(=O)c4ccccc4)cc3NC3=C2C(=O)CCC3)cc(C(C)(C)C)c1O (centres undefined)	0	11	-20	-1	.	.
C=CCc1ccc(OCCN2CCN(CC)CC2)c(OC)c1	0	71*	-6	0	4	15
COc1cc(/C=C2\NC(=S)NC2=O)cc(OC)c1O	0	8	-3	0	.	.
COc1ccc(C)cc1N(CC(=O)Nc1ccccc1F)S(C)(=O)=O	0	2	8	-1	.	.
c1ccc(CN2CCN(Cc3cccc4ccccc34)CC2)nc1	0	64*	7	5	4	7
C1=CCC(CN2CCN(Cc3ccc4c(c3)OCO4)CC2)CC1 (centres undefined)	1	66*	-2	0	7	19
CCOC(=O)CN1CCC(Cn2cnc3ccccc32)CC1	0	79*	17	0	7	17
NNC(=O)c1cc(-c2ccc(O)cc2)nc2ccc(Br)cc12	0	3	4	1	.	.
CCOC(=O)N1CCN(C(=S)Nc2ccc(OCC)cc2)CC1	0	102*	2	-1	64*	-6	AS interf DR=>6.5
FC(F)(F)c1ccc(CN2CCSCC2)cc1	0	58*	8	-1	9	17
Cc1ccc(S(=O)(=O)N(C)CC(=O)NNC(=O)CSc2nc(C)cc(C)n2)cc1	0	3	4	2	.	.
O=C(NCc1cccnc1)c1cnc(-c2cccs2)s1	0	8	-9	2	.	.
CN1CCN(C2CCN(C(=O)c3ccc(F)cc3)CC2)CC1	0	57*	-5	0	1	0
Clc1ccc(OCCCCn2ccnc2)cc1Cl	0	55*	-1	-2	13	17
Cc1cccc(NC(=O)CCC(=O)OCC(=O)c2ccc(Cl)cc2)c1	0	-1	2	1	.	.
SMILES	FBW7 activator	MITF primary	TEAD-YAP inh	GPR151 ag	MITF inh conf	AS interf ctr	others
COc1cc(Nc2nc(Nc3ccccn3)nc3c2ncn3-c2ccsc2)cc(OC)c1OC	0	7	31	2	.	.
N/C(=N\OC(=O)c1ccccc1Cl)c1ncon1	0	5	20	0	.	.
CN1CCN(C(=O)C2CCCN(S(=O)(=O)c3ccccc3[N+](=O)[O-])C2)CC1 (centres undefined)	0	82*	2	4	10	15
O=C(c1ccncc1)N1CCN(Cc2ccc3c(c2)OCO3)CC1	1	87*	-6	-1	-1	1
O=C(NCC1CCCO1)c1cc2nc(-c3ccc(F)cc3)cc(C(F)(F)F)n2n1 (centres undefined)	0	-4	5	-2	.	.
O=C1NC(=S)N/C1=C\c1ccc([N+](=O)[O-])o1	0	67*	-18	1	67*	14	AS interf DR=>7.7
Cc1cc2ncn(C(=O)c3c(-c4ccccc4)noc3C)c2cc1C	0	2	11	1	.	.
CCCCNCCOCCOc1cccc(Cl)c1	0	80*	6	1	5	6
Cc1cc(NS(=O)(=O)c2ccc(NC(=O)CCCOc3ccccc3)cc2)no1	0	7	2	0	.	.
CC(C)n1c(=S)[nH]c2c(sc3ccc([N+](=O)[O-])cc32)c1=O	0	-5	8	1	.	.
Cc1cc(Cl)c(OCCOCCN2CCNCC2)c(Cl)c1	0	90*	3	3	18	11
COC1(OC)N=C(N)C2(C#N)C(c3ccc(F)cc3)C12C#N (centres undefined)	0	55*	-12	0	-2	-4
O=C(/C=C/c1ccc(Br)cc1)Nc1ccc2c(c1)OCCO2	1	18	-37	-1	.	.
CC[C@H](C)[C@@H]1NC(=O)[C@H]2CN(C(=O)NCc3ccccc3)CCN2C1=O	0	74*	9	-1	66*	-7	AS interf DR=>6.5
CN(CC(=O)NCCCc1ccccc1)c1nnc(N2CCCC2=O)s1	1	-6	-8	-2	.	.
CCCS(=O)(=O)N1CCN(Cc2ccc(OCc3ccccc3)c(OC)c2)CC1	0	64*	-4	0	7	9
CC1=C(C(=O)OC(C)C)C(c2ccco2)C2=C(CCCC2=O)N1 (centres undefined)	0	-19	3	0	.	.
CCOC(=O)C1=C(N)N(c2ccccc2)C2=C(C(=O)CC(C)(C)C2)C1c1cccnc1 (centres undefined)	0	-1	-11	0	.	.
CCOC(=O)c1ccc(OCCCN2CCCCCC2)cc1	-1	17	6	0	.	.
O=C1CCCN1c1cccc(NS(=O)(=O)c2cccc3ccccc23)c1	0	51*	0	3	6	-1
COc1cc(-c2cnn3ccc(NCCO)nc23)ccc1O	0	-22	1	-1	.	.
COc1cc(-c2ncnn2-c2ccccc2Cl)ccc1OCc1ccccc1	1	4	-41	-3	.	.
CN1CCN(CCCCOc2ccc(C(=O)c3ccccc3)cc2)CC1	0	75*	2	-1	-1	8
CCOC(=O)CSc1nc2c(sc(=S)n2-c2ccccc2C)c(=O)n1-c1ccccc1	0	-3	-6	0	.	.
O=C(/C=C/c1ccco1)ON1C(=O)c2ccccc2C1=O	0	56*	-3	0	35*	1	AS interf DR=>6.5
N#CC(C#N)=C(N)/C(C#N)=C/c1ccc([N+](=O)[O-])o1	-1	84*	5	1	67*	6	AS interf DR=>6.5
